Source: PubChem BioAssay
ELG1 repair inh – ELG1-dependent DNA repair inhibition; HEK293T ELG1-luciferase reporter, luminescence, 16 h; DNA damage induced by 5-fluorouridine; Potency, µM (top dose mostly 46.1 µM), without a hit: top-dose activity change, negative = inhibition, most hits filed as inhibitors; 330,000 tested, 2.3% active; AID 504467; note: % is set by controls: 0 for no effect and ±100 for the full control effect; nearly all actives have a fitted effect of over 55% in size
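5-Fluorouridine DNA damage + compound/DMSO, 2,000 cells/well, 16 h, 37 °C/5% CO2. ONE-Glo, 30 min RT, luminescence. Readout = decrease in reporter signal.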
RORg inh – blocks mouse ROR gamma transcriptional activity; P51450; Drosophila S2 Gal4-RORgamma UAS-luciferase reporter, 20 h; Potency, µM (titrated, usually from 53.6 µM), inactives show top-dose activity change, negative = inhibition, usual class: inhibitors; 310,000 tested, 5.4% active; AID 2551; note: % is set by controls: 0 for no effect and ±100 for the full control effect; nearly all actives have a fitted effect of over 60% in size
Target sequence (P51450 whole entry, looked up, the tested form may be a part): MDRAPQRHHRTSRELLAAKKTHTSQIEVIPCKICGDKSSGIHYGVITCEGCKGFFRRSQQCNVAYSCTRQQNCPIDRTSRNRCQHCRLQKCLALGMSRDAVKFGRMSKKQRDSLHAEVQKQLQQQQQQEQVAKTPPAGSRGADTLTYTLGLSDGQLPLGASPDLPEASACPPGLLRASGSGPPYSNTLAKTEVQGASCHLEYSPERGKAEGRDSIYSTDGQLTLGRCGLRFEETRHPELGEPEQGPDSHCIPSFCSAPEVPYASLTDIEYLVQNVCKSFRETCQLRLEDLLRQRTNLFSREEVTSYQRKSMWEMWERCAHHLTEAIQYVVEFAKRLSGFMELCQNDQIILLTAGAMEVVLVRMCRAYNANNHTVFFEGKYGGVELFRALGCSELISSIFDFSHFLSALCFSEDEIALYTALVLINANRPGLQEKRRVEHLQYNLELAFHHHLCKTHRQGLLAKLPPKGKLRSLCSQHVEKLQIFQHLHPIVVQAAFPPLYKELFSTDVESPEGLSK
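A Gal4/UAS one-hybrid system in insect cells: metallothionein-promoter Gal4–ROR gamma fusion plus Photinus luciferase reporter. Copper sulfate 700 uM final, 20 hr ambient incubation, luminescent detection after 10 min with reagent.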
SW480 rerep – induces DNA re-replication in SW480 colon adenocarcinoma cells | SW480 DNA re-replication, Hoechst DNA content imaging, 48 h | Potency, µM (series often up to 46.1 µM), for the others: top-dose re-replication activation, most hits filed as activators | 340,000 tested, 1.8% active; note: % of control where 0% means no effect; nearly all actives have a fitted effect of over 55% in size
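Compounds, transferred as 23 nL by pin tool, were incubated with cells for 48 hr; DNA content per nucleus was then quantified by Hoechst staining and fluorescence plate imaging.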
MCF10A rereplic – DNA re-replication induction in MCF 10a cells | MCF 10A DNA re-replication, Hoechst nuclear intensity, 48 h | Potency, µM (top dose mostly 46.1 µM), for inactives: at the top dose activity, positive = re-replication, actives largely listed as activators | 350,000 tested, 2.9% active; note: % of control where 0% means no effect; nearly all actives have a fitted effect of over 50% in size
VP16 counter – counter-screen for ROR gamma inhibitors: Gal4-VP16 reporter; Potency, µM (highest dose often 53.6 µM), inactives show at the highest dose activity, negative = inhibition, most hits filed as inhibitors; Drosophila S2 Gal4-VP16 UAS-luciferase, luminescence, 20 h; 310,000 tested, 3.5% active;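 note: Gal4-VP16 expression switched on by copper sulfate through the metallothionein promoter; % is set by controls: 0 for no effect and ±100 for the full control effect; nearly all actives have a fitted effect of over 50% in size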
* hit, by the source's call; u = inconclusive; x = no result given; [ ] = remark or other dose. This is a sample that favours compounds with a hit; in the whole collection about 10% have one here. Calls come from the whole dose curve; as a rule, active = well fitted curve in the direction sought with a large enough effect; inconclusive = small, poorly fitted or top-dose-only effect, or another doubt; inactive = no such curve, though single readings can be large; an effect the other way counts as inactive or inconclusive. Potency is the fitted concentration of half-maximal effect.

SMILES | ELG1 repair inh | RORg inh | SW480 rerep | MCF10A rereplic | VP16 counter
O=S(=O)(O)CCCS(=O)(=O)O | x | 7% | 0% | 0% | -2%
Cc1cccc(NS(=O)(=O)c2ccc(C(=O)NCCCN3CCCC3=O)cc2)c1C | -2% | x | 1% | 5% | x
CC1CC(Nc2ccccc2)c2ccccc2N1C(=O)c1cccnc1 (configuration not stated) | 16µM* | -29% | 9% | u | -19%
COc1ccc(CCNC(=O)c2cc3c(F)cccc3s2)cc1OC | u | u | -20% | 10% | 10%
CCC(C(=O)NC(N)=O)c1ccccc1 (configuration not stated) | x | 14% | -6% | 8% | -2%
Cc1nc(SCc2nc3ccc(C(=O)c4ccccc4)cc3[nH]2)c2oc3ccccc3c2n1 | 4.6µM* | x | 5% | u | x
O=C(N/N=C/c1ccccc1)C(=O)N/N=C/c1ccccc1 | 1% | -37% | -5% | 1% | -5%
O=C(NN1CCOCC1)c1cccc2ccccc12 | 11% | 2% | 0% | -2% | -9%
O=C(C1CCN(c2ncnc3c2nc2n3CCCCC2)CC1)N1CCN(c2ccccc2F)CC1 | u | u | -5% | -1% | -24%
CCC(C)(C#CCN1CCCCC1)OCCC#N (configuration not stated) | 12% | -2% | 18µM* | -3% | 13%
NC(=S)Nc1nc2ccccc2s1 | u | u | u | 0% | 3.5µM*
Cc1nc2ccc(NC(=O)NCCCO)cc2s1 | u | 33% | -7% | -3% | 1%
O=C(Cn1ccc(NC(=O)OCc2ccccc2)nc1=O)NCCc1ccccn1 | 9% | x | -3% | -2% | x
CC(=O)c1c(C)[nH]c(C(=O)OCc2ccc(Br)cc2)c1C | 18µM* | u | -5% | 16% | u
CC(NC(=S)Nc1ccc(OC(F)F)c(Cl)c1)C(C)(C)C (configuration not stated) | u | 2.8µM* | 19% | 24% | 13µM*
Oc1nc(Nc2ccccc2)sc1/C=C1\C=Nc2ccccc21 | u | -8% | 16% | 21µM* | 4%
CC(=O)/C(N=Nc1cc(C)ccc1O)=C(\C)O | 0% | 3.2µM* | -59% | u | -3%
COC(=O)c1cc(NC(=O)C(C)c2ccc(CC(C)C)cc2)ccc1O (configuration not stated) | u | u | u | 15µM* | u
O=C(N/N=C/c1ccsc1)c1ccccn1 | u | -4% | 6% | 2% | 11%
CS(=O)(=O)N1CCN(c2ccc(NC(=O)c3ccc([N+](=O)[O-])o3)cc2)CC1 | u | -36% | -78% | 2.1µM* | u
N=c1oc2cc(O)ccc2cc1C(=O)Nc1ccc(Br)cc1 | u | 1.8µM* | 1.6µM* | 5.2µM* | 1.8µM*
S=C1SCCN1Cc1ccccc1 | x | x | -1% | -2% | x
CCOc1ccccc1NC(=O)C1CCC(=O)N1S(=O)(=O)c1ccc(C)cc1 (configuration not stated) | 2% | -27% | -3% | 2% | 4%
COc1ccc(Cc2nnc(N/N=C/c3ccc(C)o3)[nH]c2=O)cc1 | -9% | 11µM* | -6% | 13% | -26%
C=C(C)CNC(=S)N/N=C/C1=CCC2CC1C2(C)C (configuration not stated) | -8% | 0.79µM* | 11% | u | 1.6µM*
SMILES | ELG1 repair inh | RORg inh | SW480 rerep | MCF10A rereplic | VP16 counter
Nc1[nH]n2c(=O)cc(-c3ccccc3)nc2c1N=Nc1ccc(S(N)(=O)=O)cc1 | 9% | 11% | 1% | -7% | -11%
COc1cc2c(cc1OC(C)=O)CCCCC2=O | x | x | -5% | -7% | x
C/C(=N\NC(=O)Cc1ccccc1)c1ccc(Br)s1 | 0% | -18% | -2% | 6% | 2%
Nc1c(-c2ccccc2)c(CSc2nc3ccccc3[nH]2)nn1-c1ccc(Cl)cc1 | 6.5µM* | 18% | 3% | 15% | -9%
Cc1ccccc1NC(=O)NC(C)(C)CC(C)(C)C | -14% | -4% | -5% | -3% | 2%
Cn1c(C(=O)OC(C(=O)NCC2CCCO2)c2cccnc2)cc2sccc21 (configuration not stated) | u | 11% | 1.3µM* | u | -2%
Clc1cccc(/C(Cc2nc3ccccc3[nH]2)=N\Nc2ccccc2)c1 | u | 35µM* | u | u | u
CC(CC(=O)OCC(=O)NC1CCS(=O)(=O)C1)c1ccccc1 (configuration not stated) | 11% | x | 20% | 2% | x
COc1ccc(S(=O)(=O)N2CCCCC2)cc1NC(=O)CSc1nccn1C | 11% | 31% | -8% | 1% | -8%
COc1ccc(CCC(C)NC(=O)Cc2ccc(OC)c(OC)c2)c(OC)c1 (configuration not stated) | 18µM* | -5% | 8% | 2% | 9%
CCNC(=S)N1CCN(c2nc(-c3cccc(OC)c3)cs2)CC1 | u | 14% | 6% | u | u
Cc1cccc(NC(=O)CN(c2ccc(F)cc2)S(C)(=O)=O)c1 | u | 5.6µM* | -2% | 0% | 5µM*
COc1ccc(-n2c(=S)[nH]c3cc(C(=O)NCc4cccnc4)ccc3c2=O)c(OC)c1 | 0% | -21% | -10% | 4% | -15%
Cc1ccc(-n2ncc3c(NNC(=O)c4ccco4)ncnc32)cc1Cl | u | 3.2µM* | 72% | u | 4µM*
Cc1c(NS(=O)(=O)c2cccs2)cccc1-c1nc2cccnc2s1 | u | 31% | -13% | -3% | 28%
COCCNc1ccnc(-c2c(C)noc2C)n1 | x | -16% | x | x | 18%
O=C(Cc1noc2ccccc12)NNC(=S)Nc1ccc(Cl)cc1 | -2% | 11µM* | -3% | 2% | -17%
Cn1c(CNS(=O)(=O)c2ccc(Cl)cc2)cc(=O)n(C)c1=O | 13% | -22% | 20% | 4% | -8%
CC(C)=C(NC(=O)c1ccccc1)C(=O)N1CCOCC1 | -3% | -4% | -5% | 1% | 2%
CCOC(=O)c1ccccc1N/C=C/C(=O)c1ccccc1 | x | x | 2% | -1% | x
COc1cccc(C(=O)/C=C/c2ccc(OCC#N)c(OC)c2)c1 | u | u | 23µM* | 9.2µM* | u
CCn1c(-c2ccc3ncccc3c2)n[nH]c1=S | 3% | 11µM* | -26% | 0% | u
